Data on six molecules can be found in PubChem BioAssay.

In experiment [1] the target is 6-phosphogluconate dehydrogenase, decarboxylating (Homo sapiens) (UniProt P52209). The experiment can be described thus: inhibition of human phosphogluconate dehydrogenase – biochemical, recombinant enzyme, NADPH absorbance, primary screen (AID 1159550;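 active = at least 20% inhibition of 6-phosphogluconate dehydrogenase activity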). To be noted: recombinant 6PGD, NADPH absorbance 341 nm; at 10 µM; stronger effect = higher value.
Sequence of 6-phosphogluconate dehydrogenase, decarboxylating (Homo sapiens) (P52209 whole entry, looked up): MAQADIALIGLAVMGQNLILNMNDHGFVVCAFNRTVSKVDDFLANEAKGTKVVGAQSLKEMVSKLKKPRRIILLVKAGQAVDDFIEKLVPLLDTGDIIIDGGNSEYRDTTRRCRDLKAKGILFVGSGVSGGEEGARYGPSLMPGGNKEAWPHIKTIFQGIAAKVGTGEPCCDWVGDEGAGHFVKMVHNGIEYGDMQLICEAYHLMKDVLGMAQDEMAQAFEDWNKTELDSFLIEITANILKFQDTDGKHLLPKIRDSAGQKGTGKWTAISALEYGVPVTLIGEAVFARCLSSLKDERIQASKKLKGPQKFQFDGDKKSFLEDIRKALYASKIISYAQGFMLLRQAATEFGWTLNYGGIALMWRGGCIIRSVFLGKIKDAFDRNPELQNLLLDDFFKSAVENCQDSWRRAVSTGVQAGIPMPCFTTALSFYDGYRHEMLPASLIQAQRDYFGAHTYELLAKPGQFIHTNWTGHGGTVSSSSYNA
Experiment [2] can be described thus: EMT-state selective cytotoxicity in co-culture – imaging, PC-3E GFP, TEM4-18 mCherry, primary screen (AID 1345086;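 active = compounds killing one labelled cell type while sparing the other, by normalised counts and ratio limits, not self-fluorescent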;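 for all read-outs here: cells exposed to compound for 72 h before imaging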;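 for red/green cell ratio (normalised): normalised mesenchymal count divided by normalised epithelial count so high means epithelial killing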). To be noted: PC-3E GFP / TEM4-18 mCherry co-culture, imaging cell counts, at 1 µM; for red/green cell ratio (normalised): actives lie on both sides, counts scaled to control wells, 1 = unselective.
Experiment [3] in a line: viability loss with induced miR-34 in A549 – imaging, A549 dox-inducible miR-34, nuclei and caspase counts, primary screen (AID 1347080). Conditions: A549 miR-34 inducible, Hoechst nuclei count, 48 h.
The nature of experiment [4]: MELAS cybrid and Rieske KO viability enhancers – cell-based, MELAS cybrids, Rieske KO mouse fibroblasts, CellTiter-Glo, primary screen (AID 1508586;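 active = mean z-score across replicates of 1.96 or higher in either the MELAS or the Rieske mutant cell line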;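 note: z relative to plate mean and SD of compound and empty wells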). Conditions: low glucose.
Experiment [5] concerns the target Mitogen-activated protein kinase 7 (Homo sapiens) (UniProt Q13164). The experiment in a line: Gal4-ERK5 driven luciferase induction – cell-based, HTS, primary screen (AID 1508626;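 active = luciferase signal above three times the same-plate solvent-only control wells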;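 note: luciferase driven by Gal4-ERK5 fusion binding five Gal4 sites before minimal TATA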). Conditions: HeLa Gal4-ERK5 transactivation, 18 h, at 5 µM, stronger effect = higher value.
Experiment [6] in a line: galactose survival enhancers in mitochondrial complex I cybrids – cell-based, galactose medium, ATP luminescence, primary screen (AID 1645843;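 active = z-score of at least 1.8 in each of two replicates, scored against plate mean and spread of sample wells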;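 note: positive z means more ATP and so rescue of galactose-driven cybrid death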). To be noted: complex I mutant cybrid cells, 72 h, stronger effect = higher value.
The nature of experiment [7]: blockers of polyQ-driven CASP3 activation – cell-based (AID 1583). Conditions: polyglutamine-induced caspase-3 activation, cell assay; stronger effect = higher value;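 tested at 10 µM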.
Experiment [8] is described as follows: yeast 75Q aggregation reduction – 75Q-TubU reporter (AID 1593). To be noted: Yeast 75Q polyglutamine aggregation reporter.
The nature of experiment [9]: restoration of touch response, mutant HTT neurons – whole organism, C. elegans mechanosensory neurons, N-terminal huntingtin (AID 1599). Conditions: C. elegans polyQ-huntingtin mechanosensory neurons, stronger effect = higher value.
Experiment [10] can be described thus: blockers of cytochrome c efflux from mitochondria – biochemical, purified mitochondria (AID 1603).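 Note: mouse liver mitochondria challenged with calcium chloride; signal normalized to the plate average as 100%.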 Conditions: stronger effect = lower value.
Experiment [11] can be described thus: polyglutamine aggregate formation blockers (AID 1604). Conditions: polyglutamine-induced protein aggregation inhibition assay; stronger effect = higher value; tested at 2.5 µM.
Experiment [12] can be described thus: glutamate transport activators, MN-1 cells, MN-1 cell line (AID 1612).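 Note: tested at 1 µM final; 0% = mean of DMSO vehicle wells on each plate; positive means more glutamate uptake than control and negative means less.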 To be noted: MN-1 motor neuron cells, stronger effect = higher value.
A short description of experiment [13]: GFP-Q80 aggregate reduction, neuronal-like cells, cell-based, NGF-treated PC12, GFPQ80 (AID 1614).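 Note: lower means fewer inclusions and 0 means no inclusions at all.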 Conditions: PC12 NGF-treated GFP-polyQ80 inclusion reduction.
The nature of experiment [14]: 75Q-TubH aggregate inhibition, S. cerevisiae, yeast (AID 1616). Conditions: S. cerevisiae 75Q-TubH polyglutamine aggregation suppression; stronger effect = higher value.
Experiment [15] can be described thus: P. berghei load reduction in hepatocytes – cell-based, HepG2, luciferase luminescence, HepG2 viability, primary screen (AID 624349; in the data active = parasite load remaining mostly below about 12%, no sharp cut-off; inactive = mostly above about 10%;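 note: 100% = mean of DMSO negative control wells on the same plate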). To be noted: P. berghei liver stage in HepG2, luciferase luminescence, concentration not given here; parasite load remaining: stronger effect = lower value; viability: measured here: HepG2 viability without parasites.
Experiment [16] has as its target NAD(+) hydrolase SARM1 (Homo sapiens) (UniProt Q6SZW1). The experiment in a line: blocking NAD cleavage by SARM1 SAM-TIR – cell lysate, NAD-Glo luminescence (AID 1508614;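 active = compound whose remaining NAD level is above about 45 nM, limit read from the data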;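 note: higher remaining NAD means stronger inhibition of SARM1 NADase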). Conditions: SAM-TIR HEK293T lysate NADase, at 1 µM, stronger effect = higher value.
The nature of experiment [17]: compounds altering circadian rhythm period length – cell-based, LOPAC library, luminescence reporter (AID 2774; call rule not given here;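 note: values are relative to mean of DMSO wells on each plate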). To be noted: circadian reporter cells, at 7 µM, actives lie on both sides.
Experiment [18] concerns Hepatitis C virus NS3 helicase. The experiment can be described thus: blockers of NS3h binding to ssDNA – biochemical, fluorescence polarization, LOPAC1280 library, primary screen (AID 687035; in the data active = inhibition above about 37%). To be noted: Purified HCV NS3 helicase, Cy5-dT15 ssDNA binding fluorescence polarization; stronger effect = higher value; concentration not given here. (In fluorescence polarisation assays a small probe gives low polarisation when free and higher when bound to something large.)

Experiment [19] is described as follows: blockers of cellular phospholipid synthesis – cell-based, LOPAC library, screen 4, primary screen (AID 1347384; call rule not given here). Conditions: animal cells, phospholipid biosynthesis inhibition screen; at 10 µM.
The mark [20] stands for this setting: measured here: epithelial PC-3E GFP cell survival.
Where [21] appears, read: measured here: mesenchymal TEM4-18 mCherry cell survival.
Where [22] appears, read: stronger effect = lower value, cell number ratio, induced over uninduced.
Setting [23] is: measured here: relative caspase fold change +Dox/-Dox.
The mark [24] stands for this setting: measured here: total cells with miR-34 induction, stronger effect = lower value.
Where [25] appears, read: measured here: total cells without miR-34 induction.
The mark [26] stands for this setting: MELAS cybrid survival, CellTiter-Glo 48 h, stronger effect = higher value.
Setting [27] is: Rieske KO mouse fibroblast survival, CellTiter-Glo 72 h.

Values joined by “and” are separate entries in the source; they are usually repeats but may differ in a detail not shown here. Equal entries are not always repeated. For some assays here: Entries with a potency or affinity are not part of this list. Active and inactive are the calls of the source.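 Rule for the calls, unless noted: active = compounds whose cell count with miR-34 switched on is under 0.7 times the count with it off; inactive = the rest.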

Sequence of Mitogen-activated protein kinase 7 (Homo sapiens) (Q13164 whole entry, looked up, the tested form may be a part): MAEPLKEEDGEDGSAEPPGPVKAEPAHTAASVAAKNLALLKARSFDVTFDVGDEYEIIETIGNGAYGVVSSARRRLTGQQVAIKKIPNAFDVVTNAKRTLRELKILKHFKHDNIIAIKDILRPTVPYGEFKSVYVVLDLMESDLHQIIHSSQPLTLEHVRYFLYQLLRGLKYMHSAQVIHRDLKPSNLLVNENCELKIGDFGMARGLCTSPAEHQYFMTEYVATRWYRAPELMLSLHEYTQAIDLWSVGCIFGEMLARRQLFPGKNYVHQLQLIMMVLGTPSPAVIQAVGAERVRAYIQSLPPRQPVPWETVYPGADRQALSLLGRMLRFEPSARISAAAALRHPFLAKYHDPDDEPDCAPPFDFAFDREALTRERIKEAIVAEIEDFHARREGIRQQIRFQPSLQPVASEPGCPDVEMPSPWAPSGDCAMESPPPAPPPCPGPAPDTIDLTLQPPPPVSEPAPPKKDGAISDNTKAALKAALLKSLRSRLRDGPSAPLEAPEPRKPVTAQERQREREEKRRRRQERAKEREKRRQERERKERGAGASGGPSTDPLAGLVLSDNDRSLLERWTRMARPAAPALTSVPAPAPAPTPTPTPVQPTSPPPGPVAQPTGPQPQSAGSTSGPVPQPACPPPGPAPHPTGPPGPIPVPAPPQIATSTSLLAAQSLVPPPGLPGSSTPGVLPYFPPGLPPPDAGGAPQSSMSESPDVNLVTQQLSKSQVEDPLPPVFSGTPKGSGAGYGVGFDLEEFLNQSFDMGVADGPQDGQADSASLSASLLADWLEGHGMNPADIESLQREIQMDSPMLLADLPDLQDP
Sequence of NAD(+) hydrolase SARM1 (Homo sapiens) (Q6SZW1 whole entry, looked up): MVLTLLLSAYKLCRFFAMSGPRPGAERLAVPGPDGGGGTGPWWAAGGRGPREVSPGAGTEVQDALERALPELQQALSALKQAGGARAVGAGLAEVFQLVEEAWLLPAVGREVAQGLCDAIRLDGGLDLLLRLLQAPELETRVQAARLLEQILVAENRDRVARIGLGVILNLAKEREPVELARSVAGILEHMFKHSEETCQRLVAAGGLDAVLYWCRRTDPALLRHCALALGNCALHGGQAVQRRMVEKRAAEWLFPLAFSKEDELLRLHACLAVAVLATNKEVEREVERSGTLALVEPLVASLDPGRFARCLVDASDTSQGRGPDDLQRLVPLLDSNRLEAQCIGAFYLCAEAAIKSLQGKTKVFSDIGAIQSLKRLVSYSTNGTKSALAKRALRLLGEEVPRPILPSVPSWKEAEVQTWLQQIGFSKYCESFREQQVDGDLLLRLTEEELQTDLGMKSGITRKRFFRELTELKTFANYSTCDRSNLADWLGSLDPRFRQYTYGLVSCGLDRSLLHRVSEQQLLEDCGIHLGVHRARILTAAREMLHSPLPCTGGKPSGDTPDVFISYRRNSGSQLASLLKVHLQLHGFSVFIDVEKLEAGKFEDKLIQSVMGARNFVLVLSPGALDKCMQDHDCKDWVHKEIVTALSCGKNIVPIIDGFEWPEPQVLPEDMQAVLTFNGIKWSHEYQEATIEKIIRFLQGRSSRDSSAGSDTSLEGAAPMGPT

What is called inhibition is the relative decrease from the control value, in per cent. Consider `O=c1c(O)c(-c2ccc(O)c(O)c2)oc2cc(O)ccc12`, for which the inhibition in experiment [1] is -3.55% (inactive). The red/green cell ratio (normalised) in experiment [2] was 1.02 (inactive). Further, the normalised cell number in experiment [2] (setting [20]) was 1.04; in experiment [2] (setting [21]) it was 1.06. Also, the fold change was 0.705 (inactive) and 0.857 (inactive) in experiment [3] (setting [22]); 0.235 and 0.741 in experiment [3] (setting [23]). Moreover, the cell count in experiment [3] (setting [24]) was 4440 and 7100; in [3] (setting [25]), 6300 and 8290. Also, the z-score in [4] (setting [26]) was -0.19 (inactive) and -0.5 (inactive); in experiment [4] (setting [27]), -0.897 and -0.252; in experiment [6] it was 0.17 (inactive). Further, the luciferase signal in [5] was 56 AU (inactive).

For `OCC(O)C(O)C(O)CO` (stereo unspecified), in experiment [1], the inhibition is -9.83% (inactive). Also, the red/green cell ratio (normalised) in experiment [2] was 1.02 (inactive) and 0.91 (inactive). Also, the normalised cell number in experiment [2] (setting [20]) was 0.96 and 1.18; in [2] (setting [21]), 0.97 and 1.07. Moreover, the figures for the fold change in experiment [3] (setting [22]) and in experiment [3] (setting [23]) were 0.884 (inactive) and 0.816, respectively. Also, the cell count is 9100 in experiment [3] (setting [24]) and 10300 in [3] (setting [25]). The z-score in experiment [4] (setting [26]) was -0.33 (inactive); in [4] (setting [27]), 0.446. The luciferase signal in experiment [5] was 36 AU (inactive).

As a reminder, the viability is a read-out of living cells in per cent, often relative to untreated cells. Turning to `NC(=O)c1ccc[n+]([C@@H]2O[C@H](COP(=O)([O-])OP(=O)(O)OC[C@H]3O[C@@H](n4cnc5c(N)ncnc54)[C@H](O)[C@@H]3O)[C@@H](O)[C@H]2O)c1`, the figures for the inhibition in experiment [7] and in [1] were 7.61% and 10.6% (inactive), respectively. In addition, the score in [8] came out at 1.51. Moreover, the rescue above control in [9] was determined as 2.62. Besides, the cytochrome c release ratio in experiment [10] was 0.91. In experiment [11], this molecule registered an inhibition of aggregation of 63.6%. In addition, the glutamate uptake change in experiment [12] stood at 28.3%. This molecule also had an inclusion score in [13] of 2. This molecule returned an aggregation suppression score in [14] of 1.51. For the same molecule, in experiment [15], the parasite load remaining was 87.2% (inactive) and 76.6% (inactive). The viability in [15] was 103% and 92.6%. Moreover, in [2], the red/green cell ratio (normalised) was 0.97 (inactive). Further, the normalised cell number in experiment [2] (setting [20]) was found to be 1.17; in experiment [2] (setting [21]), 1.14. The fold change is 0.824 (inactive) and 0.891 (inactive) in experiment [3] (setting [22]); 1.3 and 1.13 in experiment [3] (setting [23]). Moreover, the cell count in [3] (setting [24]) is 8060 and 11500; in experiment [3] (setting [25]) it was 9780 and 12900. In addition, the z-score in experiment [4] (setting [26]) is -1.2 (inactive); in experiment [4] (setting [27]), 0.344. Moreover, in experiment [16], the remaining NAD is 183 nM (active). Also, the luciferase signal in experiment [5] is 72 AU (inactive).

With `NCCCCC(=O)O`, the period change in [17] is 0.155 h (inactive). Also, the parasite load remaining in [15] is 89.3% (inactive). Besides, in experiment [15], the viability is 71.9%. The results for the inhibition in experiment [18] and in experiment [1] were -1% (inactive) and -7.89% (inactive), respectively. Moreover, the red/green cell ratio (normalised) in experiment [2] was 0.85 (inactive). Also, the normalised cell number in experiment [2] (setting [20]) is 1.1; in experiment [2] (setting [21]), 0.94. Also, the fold change in experiment [3] (setting [22]) is 1 (inactive); in [3] (setting [23]), 1.48. Besides, the cell count in [3] (setting [24]) and in experiment [3] (setting [25]) was 10300 in each case. Moreover, in experiment [19], the call was inactive. Further, in experiment [5], the luciferase signal was 52 AU (inactive). Moreover, in experiment [6], the z-score was 0.885 (inactive).

For `N[C@@H](Cc1cc(I)c(Oc2ccc(O)c(I)c2)c(I)c1)C(=O)O`, in [15], the parasite load remaining is 78.5% (inactive) and 158% (inactive) and 41% (inactive). Also, the viability in experiment [15] was 96% and 73% and 101%. The inhibition in experiment [1] is 0.697% (inactive). Moreover, the red/green cell ratio (normalised) in experiment [2] is 1.24 (inactive). In addition, the values for the normalised cell number in [2] (setting [20]) and in experiment [2] (setting [21]) were 0.91 and 1.14, respectively. The fold change in [3] (setting [22]) is 0.925 (inactive) and 0.987 (inactive); in [3] (setting [23]) it was 0.994 and 1.44. The cell count is 10000 and 11900 in experiment [3] (setting [24]); 10800 and 12100 in experiment [3] (setting [25]). Further, the results for the z-score in [4] (setting [26]) and in [4] (setting [27]) were -0.576 (inactive) and -1.73, respectively. The remaining NAD in [16] is 10 nM (inactive). Also, the luciferase signal in [5] was 80 AU (inactive).

On to `NC(N)=NC(=O)c1nc(Cl)c(N2CCCCCC2)nc1N`, for which the period change in experiment [17] was 0.165 h (inactive). In addition, the inhibition is -5% (inactive) in [18] and 12.2% (inactive) in experiment [1]. Further, the red/green cell ratio (normalised) in [2] was 0.8 (inactive). In addition, the values for the normalised cell number in experiment [2] (setting [20]) and in [2] (setting [21]) were 1.26 and 1.01, respectively. The fold change in experiment [3] (setting [22]) was 1.18 (inactive); in experiment [3] (setting [23]) it was 1.04. The cell count came out at 4710 in [3] (setting [24]) and 3990 in experiment [3] (setting [25]). The result in [19] was inactive. Besides, in experiment [6], the z-score is -1.46 (inactive).
